# Laboratory results taken from PubChem BioAssay.
# Activity calls are given as the source filed them. Unless noted, the rule behind the calls is not given here.
# Columns and labels:
# [1] = test system: Wnt5a (protein binding on small-molecule microarray); experiment: small molecules binding Wnt5a protein – biophysical, small-molecule microarray, 635/667 nm fluorescence, primary screen (AID 1142); conditions: 635 nm fluorescence, higher = more signal;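 note: fluorescence read at 667 nm with signal to noise per printed feature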
# [2] = ATP-based viability of Huh7 replicon cells – cell-based, CellTiter-Glo luminescence, basal, 48 h, cytotoxicity control for HCV replication inhibitor project, primary screen (AID 1143); conditions: higher = more signal, called active from +8 up or from −8 down;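 note: Huh7 hepatoma cells carrying a hepatitis C replication reporter with no stimulus; test concentration not given here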
# [3] = Pseudomonas biofilm growth suppression – PAO1 strain, BacTiter-Glo luminescence, LB-PBS, primary screen (AID 1144); conditions: P. aeruginosa PAO1 biofilm, 12 h, higher = more signal
# [4] = basal CRE-LacZ reporter activity in PC12 – cell-based, unstimulated, primary screen (AID 1145); conditions: no forskolin, luminescence, 4.5 h, higher = more signal, called active from +8 up or from −8 down
# [5] = forskolin-driven CRE-LacZ activity in PC12 – cell-based, CRE-LacZ reporter, forskolin-stimulated, primary screen (AID 1146); conditions: luminescence, 4.5 h, higher = more signal, called active from +8 up or from −8 down;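 note: PC12 cells with 6xCRE LacZ reporter stimulated by forskolin 10 µM; beta-galactosidase reporter signal reflecting CREB driven transcription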
# [6] = biological target: Streptavidin (Streptomyces avidinii) (UniProt P22629); experiment: compounds binding control protein streptavidin – biophysical, small-molecule microarray, 635/667 nm fluorescence, artefact control for SMM compound annotation, primary screen (AID 1147); conditions: higher = more signal;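 note: signal reflects streptavidin binding to arrayed compounds as a control protein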
# [7] = probe aInhba binding on compound microarray – biochemical, small-molecule microarray, 635/667 nm fluorescence, primary screen (AID 1148); conditions: higher = more signal;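 note: score merges 667nm spot fluorescence with signal-to-noise for antibody binding to printed compounds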
# Torsin-1A (Homo sapiens) [8] = biological target: Torsin-1A (Homo sapiens) (UniProt O14656); experiment: TOR1A wild-type binding on microarray – cell lysate, small-molecule microarray, lysate, 635/667 nm, primary screen (AID 1149); conditions: COS7 hTOR1A-WT lysate, 635 nm fluorescence, higher = more signal
# Torsin-1A (Homo sapiens) [9] = biological target: Torsin-1A (Homo sapiens) (UniProt O14656); experiment: torsin A mutant lysate binding on microarrays – cell lysate, small-molecule microarray, COS7 lysate, 635/667 nm fluorescence, primary screen (AID 1150); conditions: COS7 hTOR1A mutant lysate, 635 nm fluorescence, higher = more signal;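 note: score pools 667 nm emission and signal to noise measuring lysate protein binding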
# [10] = test system: Sonic hedgehog protein (Shh); experiment: Sonic hedgehog microarray binding compounds – biochemical, small-molecule microarray, 635/667 nm fluorescence, primary screen (AID 1151); conditions: 635 nm fluorescence, higher = more signal;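 note: Shh protein binding to compounds spotted on small-molecule microarray slides; score combines spot fluorescence intensity with signal-to-noise across triplicate slides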
# [11] = optical density shifts of acrAB sulA E. coli – strain DRC41, OD650, 48 h, E. coli filamentation inducer project, primary screen (AID 1152); conditions: higher = more signal, called active from +8 up or from −8 down;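 note: E. coli MC1000 strain DRC41 lacking acrAB efflux pump and sulA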
# [12] = probe aLefty1 binding on compound microarray – biochemical, small-molecule microarray, 635/667 nm fluorescence, primary screen (AID 1153); conditions: higher = more signal;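 note: score merges spot fluorescence with signal-to-noise ratio from the scanned slide images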
# [13] = plasmodial surface anion channel blockers, osmotic lysis – cell-based, P. falciparum Indochina, OD700, 1 h, primary screen (AID 1154); conditions: P. falciparum Indochina infected RBC osmotic lysis, higher = more signal, called active from +8 up or from −8 down
# [14] = plasmodial surface anion channel blockers, osmotic lysis – cell-based, P. falciparum Indochina, OD700, 2 h, primary screen (AID 1155);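 note: lysis reports solute entry through the parasite surface anion channel PSAC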; conditions: P. falciparum Indochina infected erythrocytes, higher = more signal, called active from +8 up or from −8 down
# [15] = changes in parasitized red cell lysis, either direction – P. falciparum Indochina, OD700, 3 h, PSAC antagonist project, primary screen (AID 1156); conditions: P. falciparum-infected erythrocytes, osmotic lysis, higher = more signal, called active from +8 up or from −8 down
# [16] = plasmodial surface anion channel blockers, osmotic lysis – cell-based, P. falciparum Indochina, OD700, 18 h, primary screen (AID 1157); conditions: P. falciparum Indochina infected erythrocytes, osmotic lysis OD700, 18 h; higher = more signal, called active from +8 up or from −8 down
# [17] = S6 kinase pathway phospho-S6 level changes – cell-based, A549, cytoblot, luminescence, serum-stimulated, primary screen (AID 1158); conditions: 5 h, higher = more signal;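 note: serum-stimulated A549 lung adenocarcinoma cells; signal is phosphorylated S6 detected by cytoblot immunostaining with HRP secondary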
# [18] = biological target: NADPH oxidase 2 (Homo sapiens) (UniProt P04839); experiment: compounds shifting NOX2 Amplex Red fluorescence – cell-based, HEK293-NOX2, PMA-stimulated, NOX inhibitor project, primary screen (AID 1159); conditions: 45 min, higher = more signal, called active from +8 up or from −8 down; note: test concentration not given here
# [19] = biological target: NADPH oxidase 4 (Homo sapiens) (UniProt Q9NPH5); experiment: compounds shifting NOX4 Amplex Red fluorescence – cell-based, HEK293-NOX4, tetracycline-induced, NOX inhibitor project, primary screen (AID 1160); conditions: HEK293-NOX4, Amplex Red H2O2 fluorescence, 45 min; higher = more signal, called active from +8 up or from −8 down
# [20] = biological target: NADPH oxidase 5 (Homo sapiens) (UniProt Q96PH1); experiment: compounds shifting NOX5 Amplex Red fluorescence – cell-based, HEK293-NOX5, NOX inhibitor project, primary screen (AID 1161); conditions: HEK293-NOX5, ionomycin, 45 min, higher = more signal
# Sequence of NADPH oxidase 5 (Homo sapiens) (Q96PH1 whole entry, looked up): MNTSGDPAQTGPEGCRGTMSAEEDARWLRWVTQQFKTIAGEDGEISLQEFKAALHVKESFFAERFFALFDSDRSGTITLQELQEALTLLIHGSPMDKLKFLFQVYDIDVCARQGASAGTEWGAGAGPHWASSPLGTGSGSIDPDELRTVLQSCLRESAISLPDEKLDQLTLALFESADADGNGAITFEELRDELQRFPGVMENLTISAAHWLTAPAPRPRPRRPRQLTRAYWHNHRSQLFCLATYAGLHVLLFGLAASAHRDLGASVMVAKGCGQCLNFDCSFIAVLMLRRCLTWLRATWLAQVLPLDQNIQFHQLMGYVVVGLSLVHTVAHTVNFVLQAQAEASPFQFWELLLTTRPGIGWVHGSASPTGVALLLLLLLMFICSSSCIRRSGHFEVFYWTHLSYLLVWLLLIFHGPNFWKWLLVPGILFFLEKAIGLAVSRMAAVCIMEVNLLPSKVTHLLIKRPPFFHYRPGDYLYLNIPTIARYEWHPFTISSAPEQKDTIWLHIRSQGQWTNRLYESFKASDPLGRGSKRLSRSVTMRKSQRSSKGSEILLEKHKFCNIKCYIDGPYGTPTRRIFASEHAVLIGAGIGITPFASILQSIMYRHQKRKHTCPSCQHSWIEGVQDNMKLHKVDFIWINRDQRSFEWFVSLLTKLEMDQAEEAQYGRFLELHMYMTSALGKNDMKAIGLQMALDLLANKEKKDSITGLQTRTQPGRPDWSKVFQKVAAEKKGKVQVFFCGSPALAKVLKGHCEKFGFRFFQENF
# Sequence of NADPH oxidase 4 (Homo sapiens) (Q9NPH5 whole entry, looked up): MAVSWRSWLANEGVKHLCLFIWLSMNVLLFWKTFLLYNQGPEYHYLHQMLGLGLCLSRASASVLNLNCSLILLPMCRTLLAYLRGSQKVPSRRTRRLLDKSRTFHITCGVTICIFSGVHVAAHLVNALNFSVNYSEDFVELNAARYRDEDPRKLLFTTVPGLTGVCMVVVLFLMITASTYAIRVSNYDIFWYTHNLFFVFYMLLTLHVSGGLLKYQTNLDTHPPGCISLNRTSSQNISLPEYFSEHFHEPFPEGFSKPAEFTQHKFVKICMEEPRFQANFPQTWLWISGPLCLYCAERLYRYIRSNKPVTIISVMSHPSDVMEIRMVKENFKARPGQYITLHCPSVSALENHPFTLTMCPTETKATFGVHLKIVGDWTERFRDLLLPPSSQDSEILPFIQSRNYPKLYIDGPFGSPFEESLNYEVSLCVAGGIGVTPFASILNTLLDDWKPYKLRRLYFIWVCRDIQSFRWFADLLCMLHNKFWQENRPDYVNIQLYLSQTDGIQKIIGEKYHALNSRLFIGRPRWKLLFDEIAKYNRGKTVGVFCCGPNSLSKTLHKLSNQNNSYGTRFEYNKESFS
# Sequence of NADPH oxidase 2 (Homo sapiens) (P04839 whole entry, looked up): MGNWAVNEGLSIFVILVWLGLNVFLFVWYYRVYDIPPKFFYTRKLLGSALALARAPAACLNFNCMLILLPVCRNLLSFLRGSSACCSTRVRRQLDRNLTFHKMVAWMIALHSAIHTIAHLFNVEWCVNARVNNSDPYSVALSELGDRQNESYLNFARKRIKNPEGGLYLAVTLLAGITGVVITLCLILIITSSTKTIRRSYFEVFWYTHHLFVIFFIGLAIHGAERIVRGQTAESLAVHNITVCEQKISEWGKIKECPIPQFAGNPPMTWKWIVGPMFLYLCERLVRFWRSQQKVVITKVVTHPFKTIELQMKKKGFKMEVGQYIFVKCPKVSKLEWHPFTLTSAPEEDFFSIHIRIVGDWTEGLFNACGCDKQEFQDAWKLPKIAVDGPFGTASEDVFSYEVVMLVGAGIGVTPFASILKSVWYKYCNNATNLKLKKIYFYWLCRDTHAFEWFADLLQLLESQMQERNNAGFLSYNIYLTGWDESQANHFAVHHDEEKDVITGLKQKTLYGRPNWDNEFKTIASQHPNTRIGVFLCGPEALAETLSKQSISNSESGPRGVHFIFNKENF
# Sequence of Torsin-1A (Homo sapiens) (O14656 whole entry, looked up): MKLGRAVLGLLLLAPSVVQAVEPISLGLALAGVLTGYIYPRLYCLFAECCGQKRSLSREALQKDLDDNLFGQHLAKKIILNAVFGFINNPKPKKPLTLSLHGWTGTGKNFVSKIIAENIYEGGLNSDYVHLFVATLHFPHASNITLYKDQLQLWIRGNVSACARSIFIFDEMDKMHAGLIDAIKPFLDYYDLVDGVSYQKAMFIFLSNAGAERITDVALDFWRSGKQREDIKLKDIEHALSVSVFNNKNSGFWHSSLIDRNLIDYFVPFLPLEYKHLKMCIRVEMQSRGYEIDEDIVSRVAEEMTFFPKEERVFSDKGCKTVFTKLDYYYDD
# Sequence of Streptavidin (Streptomyces avidinii) (P22629 whole entry, looked up): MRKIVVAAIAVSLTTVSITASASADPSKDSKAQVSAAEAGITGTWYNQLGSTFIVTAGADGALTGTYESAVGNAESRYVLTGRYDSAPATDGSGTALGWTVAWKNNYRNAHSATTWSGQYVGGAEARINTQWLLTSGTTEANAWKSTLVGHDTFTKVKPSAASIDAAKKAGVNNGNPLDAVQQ
Compound,composite z-score [1],z-score [2],z-score [3],z-score [4],z-score [5],composite z-score [6],composite z-score [7],composite z-score (Torsin-1A (Homo sapiens) [8]),composite z-score (Torsin-1A (Homo sapiens) [9]),composite z-score [10],z-score [11],composite z-score [12],z-score [13],z-score [14],z-score [15],z-score [16],z-score [17],z-score [18],z-score [19],z-score [20]
C=CCC(OC(C)=O)[C@@H]1[C@@H](N(Cc2cccc3ccccc23)C(=O)Cc2ccc(OC)cc2)c2cc(OCCCO)ccc2N1C(=O)c1ccc2ccccc2c1 (stereo not given in full),-0.186,-3.04 (inactive),-0.719 (inactive),0.0458 (inactive),-0.383 (inactive),0.172,-0.152,0.794,-0.118,0.239,0.808 (inactive),0.147,0.79 (inactive),-0.443 (inactive),-0.214 (inactive),-0.691 (inactive),1.2,-2.11 (inactive),-1.24 (inactive),-0.827
COC(=O)[C@@]1(Cc2ccccc2)[C@H]2c3cc(C(=O)N(C)C)n(CCSC(=N)N)c3C[C@H]2CN1C(=O)c1ccccc1,-0.042,0.0619 (inactive),-0.367 (inactive),0.583 (inactive),0.53 (inactive),-0.405,0.0444,-0.524,-0.209,-0.564,-0.817 (inactive),0.138,0.929 (inactive),0.542 (inactive),0.746 (inactive),0.494 (inactive),-0.0307,0.251 (inactive),-0.357 (inactive),-1.01
COC(=O)[C@@]1(Cc2ccccc2)[C@H]2c3cc(C(=O)N4CCCC4)n(Cc4ccc(OC)c(OC)c4)c3C[C@H]2CN1C(=O)c1ccccc1,0.56,-1.99 (inactive),0.388 (inactive),0.39 (inactive),0.208 (inactive),0.782,0.715,0.279,1.18,-0.121,-1.08 (inactive),0.347,1.76 (inactive),0.41 (inactive),2.24 (inactive),0.861 (inactive),-0.321,0.136 (inactive),0.104 (inactive),-3.31
